Most compounds without a hit are left out; they make up all but 9.9% or so of the library.
HPGD block: HPGD (human) dehydrogenase inhibition; P15428; purified HPGD, NADH fluorescence kinetic, PGE2 substrate; Potency, µM, without a hit: at the highest dose activity change, negative = inhibition, hits mostly inhibitors; 150,000 tested, 4.3% active
Target sequence (P15428 whole entry, looked up): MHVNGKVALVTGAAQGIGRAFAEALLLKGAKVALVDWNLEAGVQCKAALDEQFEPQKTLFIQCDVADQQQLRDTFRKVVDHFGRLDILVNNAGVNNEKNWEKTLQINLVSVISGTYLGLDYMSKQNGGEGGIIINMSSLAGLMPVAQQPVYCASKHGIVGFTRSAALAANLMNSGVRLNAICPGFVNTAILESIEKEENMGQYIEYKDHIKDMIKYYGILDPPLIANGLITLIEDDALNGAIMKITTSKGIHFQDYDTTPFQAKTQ
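20 nM HPGD preincubated 15 min at room temperature with compound in 50 mM Tris-HCl pH 8, 0.01% Tween 20. Started with 1 mM NAD+ and 30 uM prostaglandin E2; NADH fluorescence (360/450 nm) read 5 times over 30-s intervals, last minus first.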
JMJD2E inh: JMJD2E (human) inhibition; AID 2147; B2RXH2; 230,000 tested, 1.6% active; JMJD2E catalytic domain, FDH-coupled NADH fluorescence (FDH is formaldehyde dehydrogenase); Potency, µM (titrated, usually from 57.1 µM), inactives show at the highest dose activity change, negative = inhibition, usual class: inhibitors;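 also: 0% = wells with enzyme and -100% = buffer wells without enzyme; nearly all actives have a fitted effect of over 50% in size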
Target sequence (B2RXH2 1-337 limits assumed): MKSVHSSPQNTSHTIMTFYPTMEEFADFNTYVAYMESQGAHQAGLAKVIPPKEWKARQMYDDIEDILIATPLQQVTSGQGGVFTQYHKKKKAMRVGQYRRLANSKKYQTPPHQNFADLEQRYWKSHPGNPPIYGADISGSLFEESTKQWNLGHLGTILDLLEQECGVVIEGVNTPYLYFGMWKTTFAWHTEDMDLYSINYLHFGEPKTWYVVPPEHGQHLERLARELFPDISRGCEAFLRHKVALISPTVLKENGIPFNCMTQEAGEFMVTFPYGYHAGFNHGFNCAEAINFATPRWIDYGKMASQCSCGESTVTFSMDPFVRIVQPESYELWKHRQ
ALDH1A1 block: blocks purified human ALDH1A1 activity; 220,000 tested, 7.3% active; P00352; AID 1030; Purified ALDH1A1, NADH fluorescence, propionaldehyde substrate; Potency, µM (highest dose often 75.3 µM), for inactives: at the top dose activity, negative = inhibition, usual class: inhibitors;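 also: plate controls were no enzyme wells and a reference inhibitor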
Tau fibril FP: tau fibrillization inhibition (FP) | P10636 | K18 P301L tau heparin fibrillization, Alexa594 FP, 6 h | Potency, µM (top dose mostly 57.7 µM), inactives show top-dose activity, negative = inhibition, most hits filed as inhibitors | 280,000 tested, 0.39% active; active = well fitted curve in the direction sought with a large enough effect; inconclusive = small, poorly fitted or top-dose-only effect, or another doubt; inactive = no such curve, though single readings can be large; an effect the other way counts as inactive or inconclusive; also: nearly all actives have a fitted effect of over 55% in size
Target sequence (P10636 561-689 P618L limits assumed): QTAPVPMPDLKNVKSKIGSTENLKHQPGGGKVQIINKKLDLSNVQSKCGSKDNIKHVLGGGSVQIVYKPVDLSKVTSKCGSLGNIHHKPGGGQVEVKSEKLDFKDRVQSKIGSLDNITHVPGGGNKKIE
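Recombinant K18 P301L […], labeled with Alexa 594 at 0.24 uM over 15 uM unlabeled; heparin inducer 20 uM final; 37 C, 6 hr; FP endpoint.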
Tau fluor cs: counter-screen for tau fibril formation inhibitors. Potency, µM (doses to about 57.7 µM), for the others: top-dose activity change, negative = decrease. 280,000 tested, 0.93% active. tau K18 P301L Alexa594 fluorescence, heparin fibrillization; active = well fitted curve in the direction sought with a large enough effect; inconclusive = small, poorly fitted or top-dose-only effect, or another doubt; inactive = no such curve, though single readings can be large; an effect the other way counts as inactive or inconclusive; also: nearly all actives have a fitted effect of over 55% in size
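Human K18 P301L tau (15 uM unlabeled plus 0.24 uM Alexa 594-labeled, final) in 100 mM sodium acetate pH 7 was mixed with compound and 20 uM heparin and incubated 6 hr at 37 C.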
Tau ThT inhib: blocks human tau fibril formation measured by thioflavin T; AID 1460; 270,000 tested, 2.1% active; recombinant tau K18 P301L (four-repeat tau fragment), heparin-induced fibrillization, ThT fluorescence; P10636; Potency, µM (titrated, usually from 57.4 µM), for inactives: top-dose activity, negative = inhibition, usual class: inhibitors; active = well fitted curve in the direction sought with a large enough effect; inconclusive = small, poorly fitted or top-dose-only effect, or another doubt; inactive = no such curve, though single readings can be large; an effect the other way counts as inactive or inconclusive; also: nearly all actives have a fitted effect of over 55% in size
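K18 P301L tau (15 uM + 0.24 uM Alexa 594-tagged), heparin 20 uM, NaOAc pH 7, 6 h 37 C; ThT 30 uM, 1 h RT, ex 450/em 510 nm.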
Active calls of the source: *; i = inactive; u = inconclusive; x = not tested or not shown; [ ] = dose if it differs, or a comment. Unless noted, calls follow the shape of the dose curve; as a rule, active = well fitted inhibition curve with a large enough effect (not every such curve was filed as active); inconclusive = small, poorly fitted or top-dose-only effect, or another doubt; inactive = no such curve, though single readings can be large or run the other way. Unless noted, % is scaled to controls: 0 for no effect and ±100 for the full control effect; potency is read from the fitted curve at half-maximal effect.

SMILES	HPGD block	JMJD2E inh	ALDH1A1 block	Tau fibril FP	Tau fluor cs	Tau ThT inhib
COc1cccc(NC(=O)CC(C)S(=O)(=O)c2ccc3c(c2)NC(=O)CO3)c1 (centres undefined)	x	x	x	2.2%	6.1%	6.6%
COCCCNC(=O)/C(C#N)=C/c1ccc(F)cc1	x	5.9%	u	-0.4%	-11.7%	-12.6%
CC(=O)Nc1ccc(OS(=O)(=O)c2ccc([N+](=O)[O-])cc2)cc1	x	-9.7%	25.1µM*	4.6%	-15.1%	-9.8%
CCN1CCN(c2cc(C)c3cc(NC(=O)c4cnccn4)ccc3n2)CC1	-18.5%	-4.0%	7.5%	1.5%	-13.6%	u
CCN1/C(=C/C=C/c2oc3ccc(-c4ccccc4)cc3[n+]2CC)Oc2ccc(-c3ccccc3)cc21	x	7.94µM*	u	u	3.98µM*[fluorescent]	u
COc1ccc(NC(=S)NCc2cccs2)cc1OC	x	5.6%	6.9%	4.3%	-10.2%	-5.3%
C[C@H]1Cc2c(COc3ccccc3)nc3c(c2CO1)CN(S(=O)(=O)c1ccc(Cl)c2nonc12)CC3	-4.4%	-1.5%[11.4 µM]	u	9.7%[11.6 µM]	4.5%[11.6 µM]	-1.6%[11.5 µM]
CC1CCN(C(=O)N2c3ccccc3Sc3ccccc32)CC1	-7.4%	0.1%	6.3%	0.4%	-23.4%	-22.1%
Cc1noc(C(=O)N2CC3(C)CC2CC(C)(C)C3)c1Cl (centres undefined)	-8.4%	-4.7%	17.8µM*	-8.0%	-3.4%	-3.7%
CC(=O)Oc1ccc(C(=O)[C@H]2[C@H]3C(=O)N(c4ccc(C)cc4)C(=O)[C@H]3[C@@H]3C=CC=NN32)cc1	u	-27.8%	20µM*	-9.0%	-22.5%	u
CCOc1ccc(OCc2ccc(C(=O)N3CCOCC3)cc2)cc1	15.8µM*	-1.1%	3.55µM*	4.4%	-5.4%	u
O=C(/C=C\NCC(=O)c1ccccc1)c1ccc2ccccc2c1	x	17.8µM*	4.47µM*	-1.0%	-17.1%	u
O=C(COc1ccccc1)N/N=C/c1ccc(O[C@@H]2O[C@H](CO)[C@@H](O)[C@H](O)[C@H]2O)cc1	-14.3%	-11.8%	4.6%	3.8%	10.7%	2.8%
CC(C)(C)c1ccc(C2Sc3ccccc3NC3=C2C(=O)c2ccccc23)cc1 (centres undefined)	x	x	x	u	5.62µM*[quencher]	-11.3%
CCc1nn(CC(=O)NCCCOC)c(=O)c2cc3occc3n12	x	x	x	-1.6%	-0.3%	-0.7%
O=C(O)c1ccc2c(=O)n(-c3ccc(F)cc3)c(=S)[nH]c2c1	x	-5.0%	5.6%	-3.6%	-9.3%	-7.7%
CCOCCCNC(=O)c1c[nH]c2ccc(OCC)cc2c1=O	x	u	x	-5.1%	-18.9%	x
Cc1c2cnn(-c3ccccc3)c(=O)c2c(C)n1CCCC(=O)Nc1cccc(F)c1	x	x	x	-5.9%	-22.8%	-4.6%
O=C(Nc1nc(-c2ccccc2)cs1)c1ccc(N2CCOCC2)c([N+](=O)[O-])c1	-10.8%	-9.1%	-6.3%	5.1%	u	8.91µM*
Cn1c(-c2ccccc2)c(/C=N/NC(=O)c2cccnc2)c2ccccc21	x	-20.2%	-4.8%	14.3%	u	-16.2%
Cn1cccc1C(=O)NC(=O)COC(=O)c1ccc(O)cc1	-18.7%	-23.8%	3.16µM*	-2.4%	-0.4%	u
COc1ccc(Nc2ncc(C(=O)N3CCN(c4cccc(Cl)c4)CC3)c3ccccc23)cc1	x	x	x	13.4%	u	-14.6%
O=C(/C=C/c1ccco1)Nc1cccnc1	x	1.7%	28.2µM*	2.3%	7.3%	4.1%
CC(C)(C)NC(=O)COC(=O)c1ccccc1Nc1ccc(SC(F)F)cc1	u	u	u	-1.9%	u	-16.9%
O=C(Cc1coc2ccc3ccccc3c12)N1CCCC1	12.6µM*	u	u	5.6%	9.6%	9.2%
SMILES	HPGD block	JMJD2E inh	ALDH1A1 block	Tau fibril FP	Tau fluor cs	Tau ThT inhib
CCOC(=O)Cc1csc(SCn2nnc3ccccc3c2=O)n1	-22.2%	-14.6%	u	5.2%	-8.0%	-11.4%
COc1ccc(N2C(=O)CC(Sc3n[nH]c(-c4ccccc4)n3)C2=O)cc1 (centres undefined)	x	-22.2%	x	10.3%	-14.1%	u
c1ccc(CSc2nc3ccccc3[nH]2)cc1	x	10.3%	x	-0.6%	-10.6%	x
CC(=O)c1c(N2CCN(C)CC2)nc(=S)n(Cc2ccccc2)c1C	-2.6%	14.9%	5.2%	0.6%	7.1%	4.0%
CCN(CC)CCCN1C=C2C(=O)C(C)(OC(=O)c3cccs3)C(=O)C=C2C=C1CCCC(=O)OC (centres undefined)	-1.0%	4.2%[11.4 µM]	15.5%[13.5 µM]	7.8%[11.6 µM]	-1.2%[11.6 µM]	5.2%[11.5 µM]
O=C(O)c1ccc2nc(-c3cc4cc(Cl)ccc4oc3=O)[nH]c2c1	x	x	x	2.7%	-13.3%	u
Cc1ccc2c(C)ccc(O)c2n1	-13.2%	-8.8%	6.9%	2.1%	-8.0%	-5.4%
O=C(NCC1CCCO1)c1cc(-c2ccc(Cl)cc2Cl)on1 (centres undefined)	8.91µM*	6.2%	u	-4.3%	-12.2%	-2.3%
COc1ccc(C(=O)N(Cc2ccc(C(C)C)cc2)C2CCS(=O)(=O)C2)cc1 (centres undefined)	x	x	x	-0.9%	-8.5%	-9.4%
OC1(c2ccccc2)c2ccccc2-c2ncccc21 (centres undefined)	x	-20.4%	5.4%	9.5%	16.9%	10.8%
CCCCn1c(SCC(=O)Nc2cccc(OC)c2)nc2c(sc3ccccc32)c1=O	x	x	x	u	-11.2%	7.4%
COc1ccc(NC(=O)c2c(NCc3ccc(N(C)C)cc3)sc3c2CCC3)cc1	x	x	x	-13.0%	u	15.8µM*
OCCC1CN(Cc2ccc(Oc3ncccn3)cc2)CCN1C1CCCCC1 (centres undefined)	x	-2.3%	x	-1.1%	10.0%	9.4%
CSc1nc(N)nc(SCC(=O)C(C)(C)C)c1C#N	12.6µM*	7.1%	u	-5.6%	-23.2%	-17.3%
O=C(NC(=S)NNC(=O)c1ccc(Cl)cc1Cl)c1cccnc1	u	-7.2%	23.8µM*	-4.5%	-3.2%	u
COc1cccc(C(=O)CN(C(=O)c2ccc(Cl)c(Cl)c2)N2C(=O)c3ccccc3C2=O)c1	-8.2%	1.8%	14.1µM*	-8.0%	-13.2%	-7.7%
CC(=O)c1ccc(NC(=O)CN2CCN(c3ncccn3)CC2)cc1	-4.5%	u	8.91µM*	-1.9%	-4.7%	-5.6%
CCOC(=O)C1=NN(C(=O)c2ccccc2)C(O)(c2ccc(C)cc2)C1 (centres undefined)	-5.1%	-21.9%	-7.9%	10.9%	-10.4%	u
COCCNC(=O)c1ccc2c(=O)n(CCCN3CCCC3=O)c(=S)[nH]c2c1	x	-1.3%	u	-3.8%	-5.6%	-3.7%
CC(C)(C)C(=O)NC(=S)Nc1sc2c(c1C(N)=O)CCC2	x	-15.6%	2µM*	4.5%	-9.7%	-15.7%
CC1=C(C(=O)OC(C)C)C(c2cccs2)NC(=S)N1 (centres undefined)	-9.1%	0.7%	3.16µM*	-12.9%	-7.9%	-1.4%
